From PubChem BioAssay AID1159580 (chemical genetic matrix, 2015)
About 2,000 (36%) of roughly 5,500 compounds were called active. About 18% were inconclusive and are not listed. Cut-off read from the data, not from the text of the source: active = normalized growth mostly below about 0.91 (no sharp cut-off); inconclusive = no clear call, values can overlap the other calls; inactive = mostly above about 0.92. The list shows a part of the results.

Assay: chemical genetic growth profiling, strain panel (AID 1159580);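 note: tested at 20 µM; growth read once vehicle control cultures reached saturation at 30 °C; 1 = growth at the plate median or of vehicle wells; lower values mean less growth of the strain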
Details: growth OD

Measured: normalized growth

COc1cc(OC)cc(OC)c1
active: S. cerevisiae deletion strains, locus YCL029C, strain bik1, hits give low values 0.743 | S. cerevisiae deletion strains, locus YDL192W, strain arf1, hits give low values 0.102 | S. cerevisiae deletion strains, locus YDR101C, strain arx1, hits give low values 0.529 | S. cerevisiae deletion strains, locus YDR318W, strain mcm21, hits give low values 0.0697 | S. cerevisiae deletion strains, locus YDR388W, hits give low values 0.0643 | S. cerevisiae deletion strains, locus YDR502C, strain sam2, hits give low values 0.159 | S. cerevisiae deletion strains, locus YER110C, hits give low values 0.305 | S. cerevisiae deletion strains, locus YGL078C, strain dbp3, hits give low values 0.299 | S. cerevisiae deletion strains, locus YGL086W, strain mad1, hits give low values 0.0586 | S. cerevisiae deletion strains, locus YGR135W, strain pre9, hits give low values 0.0735 | S. cerevisiae deletion strains, locus YGR252W, strain gcn5, hits give low values 0.24 | S. cerevisiae deletion strains, locus YHR079C, strain IRE1 (second series), hits give low values 0.598 | S. cerevisiae deletion strains, locus YHR094C, strain hxt1, hits give low values 0.147 | S. cerevisiae deletion strains, locus YHR200W, strain rpn10, hits give low values 0.124 | S. cerevisiae deletion strains, locus YIL125W, strain kgd1, hits give low values 0.263 | S. cerevisiae deletion strains, locus YIR030C, strain dcg1, hits give low values 0.317 | S. cerevisiae deletion strains, locus YJL168C, strain set2, hits give low values 0.206 | S. cerevisiae deletion strains, locus YKL085W, strain MDH1 (second series), hits give low values 0.211 | S. cerevisiae deletion strains, locus YKL085W, strain MDH1, hits give low values 0.211 | S. cerevisiae deletion strains, locus YKR001C, strain vps1, hits give low values 0.127 | S. cerevisiae deletion strains, locus YLR102C, strain apc9, hits give low values 0.106 | S. cerevisiae deletion strains, locus YLR268W, strain sec22, hits give low values 0.0897 | S. cerevisiae deletion strains, locus YLR371W, strain rom2, hits give low values 0.0926 | S. cerevisiae deletion strains, locus YLR418C, strain cdc73, hits give low values 0.104 | S. cerevisiae deletion strains, locus YML032C, strain rad52, hits give low values 0.853 | S. cerevisiae deletion strains, locus YML124C, strain tub3, hits give low values 0.181 | S. cerevisiae deletion strains, locus YMR078C, strain ctf18, hits give low values 0.231 | S. cerevisiae deletion strains, locus YMR223W, strain ubp8, hits give low values 0.0875 | S. cerevisiae deletion strains, locus YNL250W, strain rad50, hits give low values 0.725 | S. cerevisiae deletion strains, locus YNL271C, strain bni1, hits give low values 0.351 | S. cerevisiae deletion strains, locus YNL298W, strain CLA4, hits give low values 0.725 | S. cerevisiae deletion strains, locus YNL307C, strain MCK1, hits give low values 0.0671 | S. cerevisiae deletion strains, locus YOL147C, strain pex11, hits give low values 0.838 | S. cerevisiae deletion strains, locus YOR136W, strain idh2, hits give low values 0.104 | S. cerevisiae deletion strains, locus YOR184W, strain ser1, hits give low values 0.0729 | S. cerevisiae deletion strains, locus YOR316C, strain cot1, hits give low values 0.096 | S. cerevisiae deletion strains, locus YPR119W, strain clb2, hits give low values 0.169 | S. cerevisiae deletion strains, locus YPR163C, strain tif3, hits give low values 0.0751 | S. cerevisiae deletion strains, locus YPR167C, strain met16, hits give low values 0.0964 | S. cerevisiae deletion strains, strain wtn01, hits give low values 0.0632
inactive: S. cerevisiae deletion strains, locus YAL013W, strain DEP1, hits give low values 1.01 | S. cerevisiae deletion strains, locus YBR021W, strain FUR4, hits give low values 1.02 | S. cerevisiae deletion strains, locus YBR229C, strain ROT2, hits give low values 1.01 | S. cerevisiae deletion strains, locus YDL035C, strain GPR1, hits give low values 1.02 | S. cerevisiae deletion strains, locus YDL074C, strain BRE1, hits give low values 1.01 | S. cerevisiae deletion strains, locus YDL101C, strain DUN1, hits give low values 1 | S. cerevisiae deletion strains, locus YDL134C, strain PPH21, hits give low values 1 | S. cerevisiae deletion strains, locus YDL185W, strain tfp1, hits give low values 0.982 | S. cerevisiae deletion strains, locus YDR150W, strain NUM1, hits give low values 1.01 | S. cerevisiae deletion strains, locus YDR162C, strain NBP2, hits give low values 1.02 | S. cerevisiae deletion strains, locus YEL061C, strain CIN8, hits give low values 1 | S. cerevisiae deletion strains, locus YER155C, strain BEM2, hits give low values 1.01 | S. cerevisiae deletion strains, locus YER167W, strain BCK2, hits give low values 1.01 | S. cerevisiae deletion strains, locus YGL248W, strain PDE1, hits give low values 1.01 | S. cerevisiae deletion strains, locus YGR078C, strain PAC10, hits give low values 1.01 | S. cerevisiae deletion strains, locus YGR229C, strain SMI1, hits give low values 1 | S. cerevisiae deletion strains, locus YHR030C, strain SLT2, hits give low values 1.01 | S. cerevisiae deletion strains, locus YHR129C, strain ARP1, hits give low values 1.01 | S. cerevisiae deletion strains, locus YIL066C, strain RNR3, hits give low values 1.01 | S. cerevisiae deletion strains, locus YIL073C, strain SPO22, hits give low values 1 | S. cerevisiae deletion strains, locus YJL095W, strain BCK1, hits give low values 1.01 | S. cerevisiae deletion strains, locus YJL134W, strain LCB3, hits give low values 1 | S. cerevisiae deletion strains, locus YJL187C, strain SWE1 (second series), hits give low values 1.02 | S. cerevisiae deletion strains, locus YJR043C, strain POL32, hits give low values 0.994 | S. cerevisiae deletion strains, locus YJR075W, strain HOC1, hits give low values 1 | S. cerevisiae deletion strains, locus YKL009W, strain mrt4, hits give low values 0.898 | S. cerevisiae deletion strains, locus YKL068W, hits give low values 1 | S. cerevisiae deletion strains, locus YKL190W, strain CNB1, hits give low values 1.01 | S. cerevisiae deletion strains, locus YLR039C, strain RIC1, hits give low values 1.01 | S. cerevisiae deletion strains, locus YLR058C, strain SHM2, hits give low values 1.01 | S. cerevisiae deletion strains, locus YLR262C, strain YPT6, hits give low values 1.04 | S. cerevisiae deletion strains, locus YLR330W, strain CHS5, hits give low values 1 | S. cerevisiae deletion strains, locus YLR342W, strain FKS1 (second series), hits give low values 0.983 | S. cerevisiae deletion strains, locus YML016C, strain PPZ1, hits give low values 1 | S. cerevisiae deletion strains, locus YMR263W, strain SAP30, hits give low values 1.02 | S. cerevisiae deletion strains, locus YMR307W, strain GAS1, hits give low values 0.961 | S. cerevisiae deletion strains, locus YNL067W, strain RPL9B, hits give low values 1.02 | S. cerevisiae deletion strains, locus YNL128W, strain TEP1, hits give low values 1.02 | S. cerevisiae deletion strains, locus YNL153C, strain GIM3, hits give low values 1.02 | S. cerevisiae deletion strains, locus YNL233W, strain BNI4, hits give low values 1.02 | S. cerevisiae deletion strains, locus YNL322C, strain KRE1, hits give low values 1.01 | S. cerevisiae deletion strains, locus YNR052C, strain pop2, hits give low values 1 | S. cerevisiae deletion strains, locus YOL006C, strain TOP1, hits give low values 0.948 | S. cerevisiae deletion strains, locus YOR061W, strain CKA2, hits give low values 1 | S. cerevisiae deletion strains, locus YOR069W, strain VPS5, hits give low values 1 | S. cerevisiae deletion strains, locus YOR144C, strain elg1, hits give low values 0.997 | S. cerevisiae deletion strains, locus YPL055C, strain LGE1, hits give low values 1.02 | S. cerevisiae deletion strains, locus YPL241C, strain CIN2, hits give low values 1.01 | S. cerevisiae deletion strains, locus YPR141C, strain kar3, hits give low values 1.01 | S. cerevisiae strains, strain wild type, hits give low values 1.01
